Screen size: about 350,000 compounds; about 1,100 (0.31%) were called active. This is one part of a sample in which actives are shown more often than they occur. A number with no mark means an inactive call. No stated cut-off is given here; in the data, active means activation above about 50%; inactive means the rest.

The target of this experiment is Endoribonuclease toxin MazF (Escherichia coli (strain K12)) (UniProt P0AE70). The experiment can be described thus: activators of E. coli MazEF toxin-antitoxin RNase, primary screen, biochemical, fluorescence, uHTS (AID 504720). To be noted: FAM/BHQ RNA-DNA oligo cleavage fluorescence, 5 h, at 20 µM, hits give high values.
Endoribonuclease toxin MazF (Escherichia coli (strain K12)), sequence (P0AE70 whole entry, looked up): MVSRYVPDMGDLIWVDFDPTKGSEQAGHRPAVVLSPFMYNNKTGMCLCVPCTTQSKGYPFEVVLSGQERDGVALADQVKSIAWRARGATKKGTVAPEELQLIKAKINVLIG
As for `Cc1ccc(CNC(=O)CSc2nnc3c(n2)[nH]c2ccc(F)cc23)cc1`, the activation is 18.4%.

Take `Cc1nc(SCC(=O)Nc2cc(C)on2)c2c3c(sc2n1)CCCC3`: the activation is 63.5% (active).

Turning to `CC(C)Cn1c(CCC(=O)O)ccc1-c1cccs1`, the activation is -11.1%.

As for `CC(C)NC(=O)C(=O)NCCCOC(C)C`, the activation was 15.5%.

For `Cc1cccc(N=Nc2c(O)[nH]c3ccc(F)cc23)c1`, the activation was 946% (active).

In the case of `CN(C(=O)CC(NC(=O)c1ccccc1)(c1ccccc1)c1ccccc1)c1ccccc1`, the activation is 10.5%.

As to `CCCCCCNCCn1cnc2c(N)ncnc21`, the activation is 2.79%.

On to `CC(C)(C)C1CCC(C(=O)Nc2cccnc2)CC1` (stereo not given), for which the activation was 5.13%.

Consider `O=C(CN1C(=O)NC(Cc2ccccc2)(Cc2ccccc2)C1=O)NCC1CCCCC1`, for which the activation is 2.41%.

Turning to `COc1ccc(NC(=O)c2oc3ccc(S(=O)(=O)N4CCOCC4)cc3c2C)cc1`, the activation is 8.57%.

Regarding `O=C(NCc1cccc(Cl)c1)C1=CC=CN2CCS(=O)(=O)N=C12`, the activation was -3.56%.

For `Oc1ccc(N2CCN(C(=S)NCc3ccccc3)CC2)cc1`, the activation was -1.54%.

For `O=c1oc2ccccc2cc1-c1csc(Nc2ccc(O)cc2)n1`, the activation was 78.3% (active).

As to `CCOC(=O)N1CCN(C(=O)c2ccc3nc4cc(Cl)ccc4c(=O)n3c2)CC1`, the activation is -2.93%.

Take `CCCn1c(=O)c2c(C(F)(F)F)cc(-c3cccs3)nc2n(CCC)c1=O`: the activation is 11.8%.

`C=CCSc1nc(Cc2ccc(Cl)cc2)nc2ccccc12`: the activation was -10.7%.

Consider `O=C(CCN1C(=O)/C(=C/c2cccs2)SC1=S)NNC(=O)c1cccc(O)c1`, for which the activation is 96.7% (active).

On to `COc1cc(S(=O)(=O)N2CCN(C(=O)C3CC3)CC2)ccc1NC(C)=O`, for which the activation is 3.42%.

Turning to `OCCC1CN(Cc2ccc3nsnc3c2)CCN1C1CCCCC1` (stereo not given), the activation was 5.81%.

Regarding `Cc1nc(Nc2ccccc2F)c2nnn(Cc3ccccc3Cl)c2n1`, the activation was 61.6% (active).

Turning to `CC(C(=O)NC1CCS(=O)(=O)C1)N1C(=O)/C(=C/c2ccc(Cl)cc2)SC1=S` (stereo not given), the activation is 0.406%.

`CN(C)CCNC(=O)C(C(=O)c1ccccc1)n1ccccc1=O` (stereo not given): the activation is 5.66%.

Take `COc1cc(S(=O)(=O)N(Cc2cccs2)C2CC2)ccc1-n1cnnn1`: the activation was 7.76%.

In the case of `CCC(C(=O)NC1CCCCC1)N(C(=O)c1snc(C(N)=O)c1N)c1ccc(OC)cc1OC` (stereo not given), the activation is 8.72%.

Consider `CCOc1ccc(S(=O)(=O)Nc2cccc(C(=O)NCC3(N4CCCCC4)CCCCC3)c2)cc1`, for which the activation is -1.19%.

`COC(=O)Cn1c(=NC(=O)CSCC(=O)Nc2cc(C)on2)sc2ccccc21`: the activation is 5.86%.

On to `O=C(c1ccc(Cl)nc1)N1CCN(S(=O)(=O)c2ccc3c(c2)OCCO3)CC1`, for which the activation is 2.83%.

On to `O=C(COC(=O)CNC(=O)C1CCCCC1)NCc1ccccc1`, for which the activation is 0.98%.

Turning to `CCOc1ccc(N2C(=O)/C(=C/c3ccc(C)o3)N(C)C2=S)cc1`, the activation is 53.2% (active).

Regarding `CCN(CC(=O)NCc1cccs1)C(=O)c1cccc(S(=O)(=O)Nc2ccccc2OC)c1`, the activation is 2.02%.

Regarding `CCC(C)(C)NC(=O)C(c1ccccn1)N(C(=O)c1csnn1)c1ccccc1` (stereo not given), the activation was 5.61%.

With `COc1ccc(N2CCN(Cc3ccc(Br)s3)CC2)cc1`, the activation is -3.28%.

For `COC(=O)Cc1csc(/N=C/c2c(O)n(-c3cccc(C(F)(F)F)c3)c(=O)c3ccccc23)n1`, the activation was -24.2%.

Take `CC(=O)OC1CCC2(C)C(=CCC3C4CC(=O)N(O)C(=O)C4(C)CCC32)C1` (stereo not given): the activation is 1.13%.

As to `CCCNC(=O)c1onc(CSc2ccc(F)cc2)c1C(=O)NC(C)C`, the activation was 1.76%.

In the case of `COc1cccc2c1OCC(CN1CCN(C3CCCCC3)C(CCO)C1)=C2` (stereo not given), the activation was 0.264%.

Take `CC(CCc1ccccc1)NCC(O)c1cccc([N+](=O)[O-])c1` (stereo not given): the activation is 11.5%.

`Cc1ccc(S(=O)(=O)N2CCN(C(=O)COC(=O)c3c(C)cc(C)cc3C)CC2)c(C)c1`: the activation was 2.63%.

As to `O=C(COC(=O)c1ccccc1C(=O)N1CCN(c2ccccc2)CC1)NCc1ccccc1`, the activation was 67.3% (active).

With `Cc1cccc(-n2c(O)c(C=Nc3ccccc3N)c(=O)[nH]c2=O)c1`, the activation is 10.4%.

In the case of `CCC(=O)OCc1c(C(F)(F)F)nn(C)c1Oc1cccc(C(F)(F)F)c1`, the activation was -2.22%.

Regarding `COc1ccc(/C=C/c2c(-c3cccc(C)c3)oc3ccc(-c4ccc5c(c4)OCO5)cc23)cc1`, the activation was -7.77%.

For `CN1OC[C@@H]2CN[C@H](c3ccc(-c4ccccc4)cc3)C[C@@H]21`, the activation was 8.87%.

Take `O=C(Cc1ccccc1)Nc1ccc(NC(=O)c2cccnc2)cc1`: the activation is -0.44%.

In the case of `Cn1c2ccccc2n2c(=O)c(=O)n(CC(=O)c3ccc(F)cc3)nc12`, the activation was -20.6%.

In the case of `CCc1nc(Nc2ccc3nccnc3c2)c2oc3ccccc3c2n1`, the activation was 92.8% (active).

Consider `O=C(c1ccc(Cl)cc1)N1N=C(c2ccccn2)CC1(O)C(F)(F)F` (stereo not given), for which the activation was 7.8%.

On to `NS(=O)(=O)c1ccc(NC(=S)NNC(=O)c2cccs2)cc1`, for which the activation is 13.7%.

With `COC(=O)c1c(-c2ccsc2)oc2ccc(-c3cc(OC)c(OC)c(OC)c3)cc12`, the activation was 1.83%.

`CC[C@@H]1Cc2cc(O)ccc2C2=C1c1ccc(O)cc1C[C@H]2CC`: the activation was 84.7% (active).

Consider `Cc1c(C(=O)NCCN(C)C)oc2ccc(S(=O)(=O)N3CCCC3)cc12`, for which the activation was 111% (active).

For the molecule `COCCN(CCOC)S(=O)(=O)NC[C@H]1O[C@@H](n2cnc3c(N)ncnc32)[C@H](O)[C@@H]1O`, the activation was 5.68%.

With `CCC(=O)CC(c1ccc([N+](=O)[O-])cc1)c1c(O)c2ccccc2oc1=O` (stereo not given), the activation was 1%.

In the case of `COc1cc(OC)c(C(=S)N2CCCC2)cc1OC`, the activation is 9.16%.

As to `Cc1ccnc(N2CCN(C(=O)CSc3nc4ccccc4nc3N3CCCCC3)CC2)c1`, the activation was -5.31%.

As for `O=C(COC(=O)c1ccc(F)cc1F)Nc1ncccn1`, the activation was -2.63%.

Take `COc1cccc(OC)c1CN(C)C(=O)c1cnccc1C(F)(F)F`: the activation is -0.62%.

Turning to `Cc1ccc(C(=O)O)cc1N1C(=O)CCCC1=O`, the activation is 4.24%.

For `O=C(COc1ccc(S(=O)(=O)N2CCCCC2)cc1)NCc1ccccn1`, the activation is 9.35%.

For the molecule `COc1cc(Cl)c(C)cc1NC(=O)COC(=O)c1cc(SC)ccc1Cl`, the activation was -5.68%.

As for `CC(C)(C)OC(=O)CNC(=O)c1[nH]cnc1C(=O)N[C@@H](CCCCN)C(=O)OC(C)(C)C`, the activation was -1.01%.

In the case of `O=C1N[C@H](Cc2c[nH]c3ccccc23)COC(=O)[C@H](Cc2ccc(F)cc2)C/C=C\C[C@H]1CC(=O)N(CCO)Cc1ccccc1`, the activation is -14.8%.

With `CC(=O)c1ccc(NC(=O)c2ccc3c(Cl)c4c(nc3c2)CCCC4)cc1`, the activation is 61.1% (active).

For the molecule `CCOC(=O)CSc1nc(C)cc2c1C(=O)OC2`, the activation was 2.74%.

Take `Cc1noc(NS(=O)(=O)c2ccc(N3CC(O)=C(c4ccccc4)C3=N)cc2)c1C`: the activation is -0.03%.

As to `CC(=O)Oc1cc2c(C(=O)NCCN3CCOCC3)c(C)oc2c2ccccc12`, the activation is -12.4%.

For `CN1C(=O)C(CC(N)=O)N(NC(=O)c2ccc(Cl)cc2)C1=S` (stereo not given), the activation was -6.03%.

For `CCO/C=C1\C(=O)N(c2ccc(OCC)cc2)C(=O)c2ccccc21`, the activation is 5.56%.

Turning to `Cc1nc(NCc2ccccc2)c(C(N)=O)c2c1COC(C)(C)C2`, the activation is -2.87%.

For the molecule `CCN(CC)S(=O)(=O)c1cc([N+](=O)[O-])ccc1N=Nc1c(O)n(C)c2ccccc12`, the activation was 142% (active).

As for `O=C(NCCCO)/C(=C\C=C\c1ccccc1)NC(=O)c1ccccc1Cl`, the activation is -2.84%.

With `Cn1cccc1/C=C1\SC(=S)N(NC(=O)c2ccc(Cl)cc2)C1=O`, the activation is 140% (active).

Regarding `CCN1/C(=C/c2ccc3ccc(C)cc3[n+]2CC)Sc2ccccc21`, the activation was 72.6% (active).

Turning to `COc1cc(C(=O)N2CCN(C)CC2)cc(OC)c1OC`, the activation is 4.16%.

Take `C/C(CC(=O)NCc1ccc(Cl)cc1)=N\NC(=O)COc1ccc(C)cc1Br`: the activation was -5.14%.

For the molecule `COCCNc1nc(-c2ccccc2)nc2c1oc1ccccc12`, the activation is 10.6%.

`CCn1c(O)c(N=NC(=O)c2cccc(S(=O)(=O)N3CCCCC3)c2)c2ccccc21`: the activation was -8.66%.

Turning to `COc1ccc(CCn2c(O)c(C=NC3CC3)c(=O)[nH]c2=O)cc1OC`, the activation is 0.91%.

On to `COc1ccc(OC)c(NC(=O)c2cnn(-c3ccccc3Cl)c2NC(=O)c2ccco2)c1`, for which the activation was 4.29%.

With `Cc1nc([N+](=O)[O-])cn1CC(=O)Nc1ccc(Cl)cc1`, the activation is 7.49%.

As for `Cc1ccn2c(=O)c(NC(=O)c3cccc4ccccc34)c(C)nc2c1`, the activation was 4.6%.

For the molecule `CCSc1ccccc1C(=O)NCc1ccc(OC)cc1`, the activation was 2.86%.

Consider `CNC(=O)c1c(NC(NC(=O)c2ccco2)C(=O)c2ccc(Cl)cc2)sc2c1CCCC2` (stereo not given), for which the activation is -0.431%.

As to `COc1ccc(NC(=O)CSc2nnc(-c3ccccc3F)n2C2CC2)cc1S(N)(=O)=O`, the activation is 3.2%.

Regarding `CCCN=C1N(C)C[C@@H]2[C@@H]3C(=O)N(Cc4ccccc4)C(=O)[C@@H]3[C@](C)(C(=O)OC)N12`, the activation was 3.52%.

Take `COCCCNc1nc2c(-c3cccc(C)c3)nnn2c2ccc(Cl)cc12`: the activation is 6.31%.

Regarding `CCCC1(C(=O)OC)NC(c2ccco2)C2C(=O)N(C)C(=O)C21` (stereo not given), the activation was -13%.

For the molecule `COc1ccc(N(C(=O)c2snc(C(N)=O)c2N)C(C(=O)NC2CCCC2)c2ccc(C)o2)c(OC)c1` (stereo not given), the activation is 146% (active).

In the case of `CCOc1ccccc1N1CCN(C(=O)c2ccc3[nH]c(C)c(C)c3c2)CC1`, the activation is 9.45%.

In the case of `COc1ccc(NC(=O)c2cc([N+](=O)[O-])ccc2NC(=O)CNC2CCCCC2C)c(OC)c1` (stereo not given), the activation was 5.61%.
